ST2 inh: inhibitors of human ST2 (IL1RL1) binding to IL-33 | 2.3% of 78,000 active | inhibition, % for hits at 17 µM | Q01638 | AlphaLISA ST2-Fc/biotin-IL-33 interaction, 1 h; in the data active = inhibition above about 30%
Target sequence (Q01638 whole entry, looked up): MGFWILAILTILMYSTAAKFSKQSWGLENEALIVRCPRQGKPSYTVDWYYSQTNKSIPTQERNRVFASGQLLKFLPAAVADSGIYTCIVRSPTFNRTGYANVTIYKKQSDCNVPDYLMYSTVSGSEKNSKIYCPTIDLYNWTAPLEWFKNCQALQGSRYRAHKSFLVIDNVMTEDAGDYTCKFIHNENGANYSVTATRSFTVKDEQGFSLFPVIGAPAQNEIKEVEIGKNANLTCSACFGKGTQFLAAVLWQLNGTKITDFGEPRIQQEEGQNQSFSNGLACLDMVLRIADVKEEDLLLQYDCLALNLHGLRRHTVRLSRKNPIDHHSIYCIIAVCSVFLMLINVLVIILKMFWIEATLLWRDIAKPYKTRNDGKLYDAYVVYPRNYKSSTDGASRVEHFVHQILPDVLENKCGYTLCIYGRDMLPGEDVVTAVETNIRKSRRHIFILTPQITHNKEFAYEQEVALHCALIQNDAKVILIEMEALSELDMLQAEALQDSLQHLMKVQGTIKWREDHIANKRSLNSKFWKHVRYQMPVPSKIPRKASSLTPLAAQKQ
* = called active by the depositor; i = inactive. The sample as a whole holds a higher share of hits than the screen did.

SMILES	ST2 inh
O=C1OC(c2ccc([N+](=O)[O-])cc2)=N/C1=C\c1ccccc1	i
COc1cc(OC)c(CN2CCN(c3ccccc3F)CC2)cc1Br	36%*
Cc1cccc(/C=C2\NC(=O)N(Cc3ccc(Cl)cc3)C2=O)c1	i
O=C(NCc1ccccc1)c1coc2nc3ccccc3nc12	i
COc1ccc(NC(=O)N[C@H]2[C@H](O)[C@@H](N3CCC(Cc4ccccc4)CC3)[C@@H]3OC[C@H]2O3)cc1	i
Cc1ccc(C(=O)Nc2cc(-c3nc4ncccc4o3)ccc2C)cc1C	i
COc1ccc2oc(=Nc3ccccc3F)c(C(=O)NC(C)=O)cc2c1	i
CS(=O)(=O)N1CCCC(C(=O)NC2CC2)C1 (configuration not stated)	i
O=c1n(Cc2cccc(F)c2F)nc(C2CCNCC2)n1Cc1ccccc1	i
CC(CC(=O)Nc1ccccc1Br)c1ccccc1 (configuration not stated)	i
CC(=O)Nc1ccc(S(=O)(=O)Nc2ccccc2Cl)cc1	i
NC(=O)c1oc2ccccc2c1NC(=O)c1ccco1	i
Cc1ccccc1C(=O)Nc1cccc(OCc2cc(=O)n3cc(Cl)ccc3n2)c1	i
Cc1cccc(CSC2=NCCN2C(=O)c2cccc(C)c2)c1	i
COc1ccc(/C=C2/SC(=Nc3ccccc3)NC2=O)c(OC)c1OC	45%*
COc1ccc(S(=O)(=O)N=C2C=C(Nc3cccc(C)c3)C(=O)c3ccccc32)cc1	79%*
CC(C)N1CCCC(CNC(=O)c2cn[nH]c2-c2ccccc2)C1 (configuration not stated)	i
O=C1NC(=O)N(c2cccc(F)c2)C(=O)/C1=C/c1cccn1-c1ccccc1	i
Cc1ccc2nsnc2c1NC(=O)COc1ccccc1[N+](=O)[O-]	32%*
O=C1NN(c2ccc(Cl)c(Cl)c2)C(=O)/C1=C/c1ccc(-c2ccc3c(c2)C(=O)NC3=O)o1	i
COc1ccc(-n2c(C)c([N+](=O)[O-])c3ccc(O)cc32)cc1	i
COc1ccc(C2=N/C(=C\c3cccc(C(F)(F)F)c3)C(=O)O2)cc1OC	i
COc1cc([N+](=O)[O-])cc(C=Nc2ncccc2O)c1O	42%*
O=C(Cn1nc(-c2ccccc2)ccc1=O)NCCN1CCC(Cc2ccccc2)CC1	i
Cc1ccc(C(=O)c2ccc(C)c(N)c2)cc1N	i
SMILES	ST2 inh
COc1cc(CN2CCN(c3ncccn3)CC2)c([N+](=O)[O-])cc1OC	i
O=C(COc1ccc(Br)cc1)Nc1cccc(O)c1	i
O=S(=O)(NC[C@H]1O[C@@H](CO)[C@@H](O)[C@H]1N1CCN(c2ccc(F)cc2)CC1)c1ccccc1	i
CC1(C)CC2CC(C)(CN2C(=O)c2cc(-c3ccco3)on2)C1 (configuration not stated)	i
C=CCNc1nc(-c2cc3ccccc3oc2=O)cs1	i
Cc1cccc(NC(c2cccc(C)n2)c2ccc3ccc(C)nc3c2O)n1 (configuration not stated)	i
Cc1cccc2oc(-c3ccc(N=Cc4cccc([N+](=O)[O-])c4O)cc3)nc12	i
COc1ccc2nc(C)cc(Nc3ccccc3OC)c2c1	i
O=S(=O)(N[C@H]1CO[C@H]2[C@@H]1OC[C@@H]2Nc1nccc(-c2cccs2)n1)c1ccc2ccccc2c1	i
Cc1ccc(CN2CC[C@@H]3[C@H]2C(=O)NC[C@H](CCC(=O)NCc2ccccc2)N3C)cc1	i
CCSc1nc(CC(=O)NCc2ccc(CC)cn2)cs1	i
CNCC(=O)N(Cc1ccccc1)Cc1cccc(C)n1	i
COc1cccc2cc(C(=O)Nc3ccc(Cl)cc3Cl)c(=O)oc12	i
CCCCC(=O)Nc1ccc(F)cc1F	i
Cn1c2c(c(=O)n(C)c1=O)C(c1ccccc1)C1=C(N2)c2ccccc2C1=O (configuration not stated)	i
CCOC(=O)C1=NN(c2ccc(Cl)cc2)C2C(=O)N(c3cccc(Cl)c3)C(=O)C12 (configuration not stated)	i
CCOC(=O)c1sc2nc(C)nc(N(CC)Cc3ccccc3)c2c1C	i
CC1CC(C)CN(C(=O)C2c3ccccc3C(=O)N(C)C2c2cccs2)C1 (configuration not stated)	i
O=C(c1ccc2c(c1)C1C=CCC1C(c1cccc([N+](=O)[O-])c1)N2)N1CCCCC1 (configuration not stated)	38%*
CC1=C[C@@H](CNC(=O)c2ccc(C#N)cc2)[C@H](C(C)C)C[C@H]1CC(=O)Nc1ccccn1	81%*
COc1ccc(C2C(C#N)=C(N)Oc3n[nH]c(-c4ccc(F)cc4)c32)cc1OC (configuration not stated)	31%*
Nc1c(Oc2ccccc2)c(Oc2ccccc2)c(N)c2c1C(=O)c1ccccc1C2=O	92%*
CCOC(=O)C1CCN(c2nc3ccc(CC)cc3s2)CC1	i
Oc1oc(-c2ccccc2)nc1C=Nc1ccc(Br)cn1	i
CC1CC(C)CN(S(=O)(=O)c2ccc(C(=O)Nc3nc(-c4cccs4)cs3)cc2)C1 (configuration not stated)	i

Screens: PubChem BioAssay, Paczesny and Yang Labs, IUPUI and University of Michigan
